Reference: PubChem BioAssay (NCI)
The panel holds about 79,000 compounds, 15% with a hit somewhere; the sample as a whole holds those more often. Calls of active or inactive are those of the source. Rule as the data show it: active = growth inhibition above about 70%; inactive = the rest.

What was measured:
[1] = NCI Yeast Anticancer Drug Screen. Data for the mec2-1 strain (AID 157); conditions: S. cerevisiae mec2-1 strain, stronger effect = higher value
Method in brief: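 mec2-1 yeast strain, carrying an alteration in DNA damage repair or cell cycle control, was exposed to compounds; growth inhibition was measured relative to vehicle-treated controls.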

[2] = NCI Yeast Anticancer Drug Screen. Data for the rad14 strain (AID 159);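 also: 0% = growth of vehicle-treated control cultures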; conditions: S. cerevisiae rad14 strain growth inhibition, stronger effect = higher value
Method in brief: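 DNA repair-defective yeast, compound-exposed; % growth inhibition derived by comparison with vehicle-treated controls.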

[3] = NCI Yeast Anticancer Drug Screen. Data for the sgs1 mgt1 strain (AID 161);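 also: 0% = growth of cultures given vehicle only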; conditions: S. cerevisiae sgs1 mgt1 strain, stronger effect = higher value
Method in brief: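 Percent growth inhibition was derived by comparing compound-exposed mutant yeast with vehicle-exposed cultures. The strain carries alterations in DNA damage repair.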

[4] = NCI Yeast Anticancer Drug Screen. Data for the CLN2oe strain (AID 163);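 also: 0% = growth of vehicle-only control cultures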; conditions: S. cerevisiae CLN2oe strain, stronger effect = higher value
Method in brief: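 Yeast cells carrying a defined cell-cycle control alteration were exposed to test compounds. Growth inhibition was scored against vehicle-treated control cultures.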

[5] = NCI Yeast Anticancer Drug Screen. Data for the cln2 rad14 strain (AID 165);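 also: 0% = growth equal to vehicle treated cultures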; conditions: S. cerevisiae cln2 rad14 strain, stronger effect = higher value
Method in brief: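 Yeast carrying cln2 and rad14 alterations (cell cycle control and DNA damage repair) were exposed to compounds. Growth inhibition was measured against vehicle-treated controls.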

[6] = NCI Yeast Anticancer Drug Screen. Data for the bub3 strain (AID 167); conditions: S. cerevisiae bub3 mutant strain, stronger effect = higher value
Method in brief: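 In this screen, a yeast mutant lacking normal mitotic checkpoint function is challenged with compound. Relative growth versus vehicle gives the inhibition value.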

[7] = NCI Yeast Anticancer Drug Screen. Data for the wt2 strain (AID 169);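 also: 0% = growth of vehicle-treated yeast cultures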; conditions: S. cerevisiae wt2 strain growth inhibition, stronger effect = higher value
Method in brief: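 Yeast cells were exposed to test compounds, and growth inhibition was measured relative to vehicle-treated controls.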

[8] = NCI Yeast Anticancer Drug Screen. Data for the mlh1 strain (AID 171);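 also: 0% = growth of vehicle-treated control cultures of the same strain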; conditions: S. cerevisiae mlh1 strain growth inhibition, stronger effect = higher value
Method in brief: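 Yeast carrying a defined genetic alteration in DNA damage repair or cell cycle control were exposed to test compounds. Growth inhibition was measured relative to vehicle-treated controls.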

[9] = NCI Yeast Anticancer Drug Screen. Data for the sgs1 strain (AID 173);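 also: 0% = growth of vehicle-only control cultures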; conditions: S. cerevisiae sgs1 mutant, stronger effect = higher value
Method in brief: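 Yeast mutant strains carrying defined defects in DNA damage repair or cell cycle control were exposed to test compounds. Growth inhibition was scored against vehicle-treated controls.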

[10] = NCI Yeast Anticancer Drug Screen. Data for the mlh1 rad18 strain (AID 175); conditions: S. cerevisiae mlh1 rad18 strain growth inhibition, stronger effect = higher value
Method in brief: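 Growth inhibition of the yeast strain was measured after compound exposure and expressed relative to vehicle-treated controls. The strain carries defined defects in DNA damage repair.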

[11] = NCI Yeast Anticancer Drug Screen. Data for the rad18 strain (AID 177); conditions: S. cerevisiae rad18 mutant growth inhibition, stronger effect = higher value
Method in brief: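 Yeast carrying a defined DNA damage repair alteration were exposed to compounds. Growth inhibition was expressed relative to vehicle-treated controls.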

[12] = NCI Yeast Anticancer Drug Screen. Data for the rad52 strain (AID 147);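 also: 0% = growth of vehicle-treated control cultures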; conditions: S. cerevisiae rad52 mutant growth inhibition, stronger effect = higher value
Method in brief: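 Yeast strain carrying a DNA damage repair alteration was exposed to test compounds. Growth inhibition was measured relative to vehicle-treated controls.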

[13] = NCI Yeast Anticancer Drug Screen. Data for the wt1 strain (AID 149);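 also: 0% = growth of vehicle-treated wt1 cultures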; conditions: S. cerevisiae wt1 strain (SPY 50644) growth inhibition, stronger effect = higher value
Method in brief: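 wt1 strain grown with compound or vehicle; inhibition taken from the growth difference.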

[14] = NCI Yeast Anticancer Drug Screen. Data for the rad50EPP+ strain (AID 151);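 also: 0% = growth of vehicle-treated control cultures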; conditions: S. cerevisiae rad50 mutant strain, stronger effect = higher value
Method in brief: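 Yeast strain carrying rad50 alteration (rad50EPP+) exposed to compounds; growth inhibition measured relative to vehicle-treated controls.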

[15] = NCI Yeast Anticancer Drug Screen. Data for the mgt1 strain (AID 153); conditions: S. cerevisiae mgt1 mutant growth inhibition, stronger effect = higher value
Method in brief: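 Yeast mgt1 strain (DNA repair/cell-cycle alteration panel) exposed to compounds; growth inhibition measured relative to vehicle-treated controls.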

[16] = NCI Yeast Anticancer Drug Screen. Data for the rad50 strain (AID 155);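 also: 0% = growth of vehicle-only cultures of the same strain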; conditions: S. cerevisiae rad50 strain growth inhibition, stronger effect = higher value
Method in brief: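 DNA repair mutant yeast, compound exposure, growth read-out; inhibition is taken relative to vehicle.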

[17] = at 5.0 µM (retest, dose inferred, filed as 0.5)
[18] = at 50.0 µM (retest, dose inferred, filed as 5.0)

Measured: growth inhibition

Clc1ccc2c(c1)N(CCCN1CCCC13CCCCC3)c1ccccc1S2
inactive: [1]; [17] -3% | [1]; at 11.0 µM 2% | [1]; at 33.0 µM 0% | [1]; [18] 20% | [1]; at 50.0 µM 39.8% | [1]; at 100.0 µM -8% | [2]; at 1.2 µM -2% | [2]; at 3.7 µM -7% | [2]; at 11.0 µM -2% | [2]; at 33.0 µM 0% | [2]; at 100.0 µM 4% | [3]; [17] -11% | [3]; [18] 43% | [3]; at 50.0 µM -25.4% | [4]; at 1.2 µM 2% | [4]; at 3.7 µM 4% | [4]; at 11.0 µM 4% | [4]; at 33.0 µM 3% | [4]; at 100.0 µM 2% | [5]; [17] -21% | [5]; [18] -5% | [6]; at 1.2 µM 4% | [6]; at 3.7 µM -13% | [6]; [17] -5% | [6]; at 11.0 µM 1% | [6]; at 33.0 µM 2% | [6]; [18] 15% | [6]; at 50.0 µM -0.55% | [6]; at 100.0 µM 7% | [7]; at 1.2 µM 1% | [7]; at 3.7 µM 2% | [7]; at 11.0 µM 0% | [7]; at 33.0 µM -2% | [7]; at 100.0 µM -2% | [8]; at 1.2 µM 0% | [8]; at 3.7 µM 2% | [8]; at 11.0 µM -4% | [8]; at 33.0 µM -15% | [8]; at 100.0 µM 8% | [9]; at 1.2 µM -2% | [9]; at 3.7 µM -3% | [9]; at 11.0 µM -6% | [9]; at 33.0 µM -7% | [9]; at 100.0 µM -6% | [10]; [17] -6% | [10]; at 50.0 µM 10.1% | [11]; at 1.2 µM -1% | [11]; at 3.7 µM -1% | [11]; at 11.0 µM -9% | [11]; at 33.0 µM -22% | [11]; at 100.0 µM -33%
active: [5]; at 50.0 µM 84% | [10]; [18] 95%

CC(C)(C)[Si](C)(C)OCC1CCC(n2cnc3c(NC(=O)c4ccccc4)ncnc32)O1 (centres undefined)
active: [16]; at 50.0 µM 87.5% | [1]; at 50.0 µM 90% | [10]; at 50.0 µM 80.9%
inactive: [12]; at 1.2 µM -2% | [12]; at 3.7 µM -3% | [12]; at 11.0 µM -2% | [12]; at 33.0 µM -1% | [12]; at 100.0 µM -2% | [13]; at 1.2 µM 0% | [13]; at 3.7 µM 0% | [13]; at 11.0 µM 0% | [13]; at 33.0 µM 4% | [13]; at 100.0 µM -2% | [14]; at 1.2 µM -3% | [14]; at 3.7 µM -2% | [14]; at 11.0 µM 1% | [14]; at 33.0 µM 5% | [14]; at 100.0 µM 5% | [15]; at 1.2 µM -3% | [15]; at 3.7 µM -6% | [15]; at 11.0 µM 0% | [15]; at 33.0 µM 0% | [15]; at 100.0 µM -2% | [16]; at 1.2 µM 1% | [16]; at 3.7 µM -49% | [16]; [17] 0% | [16]; at 11.0 µM -28% | [16]; at 33.0 µM 2% | [16]; [18] 31% | [16]; at 100.0 µM 1% | [1]; at 1.2 µM -3% | [1]; at 3.7 µM 0% | [1]; [17] -2% | [1]; at 11.0 µM -1% | [1]; at 33.0 µM 0% | [1]; [18] 49% | [1]; at 100.0 µM 0% | [2]; at 1.2 µM -1% | [2]; at 3.7 µM -2% | [2]; at 11.0 µM 3% | [2]; at 33.0 µM 3% | [2]; at 100.0 µM 2% | [3]; [17] -1% | [3]; [18] 6% | [3]; at 50.0 µM 27.2% | [4]; at 1.2 µM -2% | [4]; at 3.7 µM 0% | [4]; at 11.0 µM 5% | [4]; at 33.0 µM -1% | [4]; at 100.0 µM -4% | [5]; [17] -4% | [5]; [18] 30% | [5]; at 50.0 µM 42.2% | [6]; at 1.2 µM 2% | [6]; at 3.7 µM 0% | [6]; [17] -2% | [6]; at 11.0 µM 1% | [6]; at 33.0 µM -2% | [6]; [18] 30% | [6]; at 50.0 µM 23.1% | [6]; at 100.0 µM -4% | [7]; at 1.2 µM -1% | [7]; at 3.7 µM 7% | [7]; at 11.0 µM -2% | [7]; at 33.0 µM 5% | [7]; at 100.0 µM -1% | [8]; at 1.2 µM 0% | [8]; at 3.7 µM -3% | [8]; at 11.0 µM -1% | [8]; at 33.0 µM -1% | [8]; at 100.0 µM -1% | [9]; at 1.2 µM -2% | [9]; at 3.7 µM -2% | [9]; at 11.0 µM 0% | [9]; at 33.0 µM 1% | [9]; at 100.0 µM 0% | [10]; [17] -5% | [10]; [18] 47% | [11]; at 1.2 µM -3% | [11]; at 3.7 µM 2% | [11]; at 11.0 µM -1% | [11]; at 33.0 µM 1% | [11]; at 100.0 µM -1%

Oc1ccc2c(c1)C(O)CCCC2 (centres undefined)
inactive: [12]; at 1.2 µM 5% | [12]; at 3.7 µM 9% | [12]; at 11.0 µM 25% | [12]; at 33.0 µM 38% | [13]; at 1.2 µM -3% | [13]; at 3.7 µM -7% | [13]; at 11.0 µM -4% | [13]; at 33.0 µM -1% | [13]; at 100.0 µM 18% | [14]; at 1.2 µM 10% | [14]; at 3.7 µM 25% | [14]; at 11.0 µM 40% | [14]; at 33.0 µM 53% | [15]; at 1.2 µM -2% | [15]; at 3.7 µM 1% | [15]; at 11.0 µM 4% | [15]; at 33.0 µM 17% | [16]; at 1.2 µM 4% | [16]; at 3.7 µM 16% | [16]; [17] 31% | [16]; at 11.0 µM 28% | [16]; at 33.0 µM 46% | [1]; at 1.2 µM -3% | [1]; at 3.7 µM -1% | [1]; [17] 6% | [1]; at 11.0 µM 2% | [1]; at 33.0 µM 7% | [1]; at 50.0 µM 58.6% | [1]; at 100.0 µM 46% | [2]; at 1.2 µM 5% | [2]; at 3.7 µM 13% | [2]; at 11.0 µM 23% | [2]; at 33.0 µM 43% | [3]; [17] 65% | [3]; at 50.0 µM 34.1% | [4]; at 1.2 µM -4% | [4]; at 3.7 µM -6% | [4]; at 11.0 µM -3% | [4]; at 33.0 µM 7% | [4]; at 100.0 µM 42% | [5]; [17] 0% | [5]; [18] 36% | [5]; at 50.0 µM 35.4% | [6]; at 1.2 µM -9% | [6]; at 3.7 µM -8% | [6]; [17] 30% | [6]; at 11.0 µM -9% | [6]; at 33.0 µM -2% | [6]; at 50.0 µM 66.2% | [6]; at 100.0 µM 35% | [7]; at 1.2 µM -5% | [7]; at 3.7 µM -4% | [7]; at 11.0 µM 25% | [7]; at 33.0 µM 4% | [7]; at 100.0 µM 69% | [8]; at 1.2 µM 2% | [8]; at 3.7 µM 10% | [8]; at 11.0 µM 15% | [8]; at 33.0 µM 29% | [9]; at 1.2 µM 5% | [9]; at 3.7 µM 19% | [9]; at 11.0 µM 24% | [9]; at 33.0 µM 43% | [11]; at 1.2 µM 2% | [11]; at 3.7 µM 10% | [11]; at 11.0 µM 20% | [11]; at 33.0 µM 36%
active: [12]; at 100.0 µM 86% | [14]; at 100.0 µM 71% | [15]; at 100.0 µM 71% | [16]; [18] 97% | [16]; at 50.0 µM 77.8% | [16]; at 100.0 µM 91% | [1]; [18] 82% | [2]; at 100.0 µM 95% | [3]; [18] 98% | [6]; [18] 96% | [8]; at 100.0 µM 90% | [9]; at 100.0 µM 93% | [10]; [17] 87% | [10]; [18] 99% | [10]; at 50.0 µM 86.8% | [11]; at 100.0 µM 90%
